# Test results taken from ChEMBL document CHEMBL1961873, “Compounds: GSK PKIS; Assays: Nanosyn kinase panel” (2012).
# “And” between values parts separate entries of the source, which are not always exact repeats. Equal entries are not always repeated.
# Tests used:
# [1] = target: T1, Aurora kinase A (Homo sapiens) (UniProt O14965); conditions: at 1 µM;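 note: values are mean percent inhibition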
# T1 sequence (whole entry): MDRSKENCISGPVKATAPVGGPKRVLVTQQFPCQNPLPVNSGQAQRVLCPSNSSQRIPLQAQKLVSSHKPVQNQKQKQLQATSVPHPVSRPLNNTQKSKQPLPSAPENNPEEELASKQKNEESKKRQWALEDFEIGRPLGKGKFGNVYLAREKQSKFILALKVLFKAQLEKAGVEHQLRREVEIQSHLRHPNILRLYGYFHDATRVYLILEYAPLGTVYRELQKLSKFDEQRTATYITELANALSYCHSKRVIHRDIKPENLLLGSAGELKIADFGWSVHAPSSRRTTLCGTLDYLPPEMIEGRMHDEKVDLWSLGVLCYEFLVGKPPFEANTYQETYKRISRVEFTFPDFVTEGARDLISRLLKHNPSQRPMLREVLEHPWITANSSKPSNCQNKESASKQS
# [2] = target: Aurora kinase B (Homo sapiens) (UniProt Q96GD4); conditions: at 0.1 µM
# [3] = target: Aurora kinase B (Homo sapiens) (UniProt Q96GD4); conditions: at 1 µM
# [4] = target: T2, Aurora kinase C (Homo sapiens) (UniProt Q9UQB9); conditions: at 0.1 µM
# T2 sequence (whole entry): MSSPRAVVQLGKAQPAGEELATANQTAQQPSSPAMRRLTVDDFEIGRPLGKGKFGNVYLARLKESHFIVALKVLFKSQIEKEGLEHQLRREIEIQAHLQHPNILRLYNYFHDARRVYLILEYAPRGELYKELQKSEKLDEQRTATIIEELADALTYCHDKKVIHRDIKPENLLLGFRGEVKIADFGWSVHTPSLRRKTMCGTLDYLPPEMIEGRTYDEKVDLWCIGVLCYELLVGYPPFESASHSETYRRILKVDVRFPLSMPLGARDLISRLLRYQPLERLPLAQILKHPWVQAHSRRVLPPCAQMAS
# [5] = target: T2, Aurora kinase C (Homo sapiens); conditions: at 1 µM
# [6] = target: Serine/threonine-protein kinase 10 (Homo sapiens) (UniProt O94804); conditions: at 0.1 µM
# [7] = target: Serine/threonine-protein kinase 10 (Homo sapiens) (UniProt O94804); conditions: at 1 µM
# [8] = target: T3, Mitogen-activated protein kinase kinase kinase kinase 2 (Homo sapiens) (UniProt Q12851); conditions: at 0.1 µM
# T3 sequence (whole entry): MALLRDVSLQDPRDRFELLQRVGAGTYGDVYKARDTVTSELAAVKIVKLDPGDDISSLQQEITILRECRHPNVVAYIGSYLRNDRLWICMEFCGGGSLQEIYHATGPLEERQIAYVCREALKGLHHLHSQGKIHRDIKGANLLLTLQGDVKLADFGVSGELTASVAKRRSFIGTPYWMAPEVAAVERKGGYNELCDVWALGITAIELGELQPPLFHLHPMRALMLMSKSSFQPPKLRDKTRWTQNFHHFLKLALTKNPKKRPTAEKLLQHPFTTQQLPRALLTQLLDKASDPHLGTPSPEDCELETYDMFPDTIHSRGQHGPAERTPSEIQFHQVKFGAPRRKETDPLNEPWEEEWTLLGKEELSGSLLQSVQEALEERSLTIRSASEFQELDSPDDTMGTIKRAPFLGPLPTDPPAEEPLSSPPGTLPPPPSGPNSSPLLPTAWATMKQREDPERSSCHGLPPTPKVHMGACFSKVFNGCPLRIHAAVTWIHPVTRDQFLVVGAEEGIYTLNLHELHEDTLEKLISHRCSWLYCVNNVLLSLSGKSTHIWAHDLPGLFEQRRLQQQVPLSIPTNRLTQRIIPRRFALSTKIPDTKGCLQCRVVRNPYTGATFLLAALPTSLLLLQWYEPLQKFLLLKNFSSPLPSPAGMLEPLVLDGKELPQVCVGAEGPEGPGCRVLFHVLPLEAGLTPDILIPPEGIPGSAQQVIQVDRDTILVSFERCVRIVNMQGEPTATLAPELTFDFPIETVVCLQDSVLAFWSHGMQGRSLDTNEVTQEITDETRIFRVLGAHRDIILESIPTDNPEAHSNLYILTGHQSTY
# [9] = target: T3, Mitogen-activated protein kinase kinase kinase kinase 2 (Homo sapiens); conditions: at 1 µM
# [10] = target: Mitogen-activated protein kinase kinase kinase kinase 4 (Homo sapiens) (UniProt O95819); conditions: at 0.1 µM
# [11] = target: Mitogen-activated protein kinase kinase kinase kinase 4 (Homo sapiens) (UniProt O95819); conditions: at 1 µM
# [12] = target: Dual specificity mitogen-activated protein kinase kinase 1 (Homo sapiens) (UniProt Q02750); conditions: at 0.1 µM
# [13] = target: Dual specificity mitogen-activated protein kinase kinase 1 (Homo sapiens) (UniProt Q02750); conditions: at 1 µM
# [14] = target: Misshapen-like kinase 1 (Homo sapiens) (UniProt Q8N4C8); conditions: at 0.1 µM
# [15] = target: Misshapen-like kinase 1 (Homo sapiens) (UniProt Q8N4C8); conditions: at 1 µM
# [16] = target: T4, Serine/threonine-protein kinase 4 (Homo sapiens) (UniProt Q13043); conditions: at 0.1 µM
# T4 sequence (whole entry): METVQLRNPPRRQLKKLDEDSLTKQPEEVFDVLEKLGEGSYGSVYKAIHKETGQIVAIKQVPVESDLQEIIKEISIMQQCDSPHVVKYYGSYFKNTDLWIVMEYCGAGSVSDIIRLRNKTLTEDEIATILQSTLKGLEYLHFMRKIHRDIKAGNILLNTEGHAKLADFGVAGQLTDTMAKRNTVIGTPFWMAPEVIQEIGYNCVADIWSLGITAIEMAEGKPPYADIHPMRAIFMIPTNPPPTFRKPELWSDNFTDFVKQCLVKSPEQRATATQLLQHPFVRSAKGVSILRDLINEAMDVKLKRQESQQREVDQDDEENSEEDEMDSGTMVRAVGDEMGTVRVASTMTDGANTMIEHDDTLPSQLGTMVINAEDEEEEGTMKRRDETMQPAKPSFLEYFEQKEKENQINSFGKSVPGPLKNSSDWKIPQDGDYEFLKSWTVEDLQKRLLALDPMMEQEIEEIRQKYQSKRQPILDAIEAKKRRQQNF
# [17] = target: T4, Serine/threonine-protein kinase 4 (Homo sapiens); conditions: at 1 µM
# [18] = target: T5, Serine/threonine-protein kinase 3 (Homo sapiens) (UniProt Q13188); conditions: at 0.1 µM
# T5 sequence (whole entry): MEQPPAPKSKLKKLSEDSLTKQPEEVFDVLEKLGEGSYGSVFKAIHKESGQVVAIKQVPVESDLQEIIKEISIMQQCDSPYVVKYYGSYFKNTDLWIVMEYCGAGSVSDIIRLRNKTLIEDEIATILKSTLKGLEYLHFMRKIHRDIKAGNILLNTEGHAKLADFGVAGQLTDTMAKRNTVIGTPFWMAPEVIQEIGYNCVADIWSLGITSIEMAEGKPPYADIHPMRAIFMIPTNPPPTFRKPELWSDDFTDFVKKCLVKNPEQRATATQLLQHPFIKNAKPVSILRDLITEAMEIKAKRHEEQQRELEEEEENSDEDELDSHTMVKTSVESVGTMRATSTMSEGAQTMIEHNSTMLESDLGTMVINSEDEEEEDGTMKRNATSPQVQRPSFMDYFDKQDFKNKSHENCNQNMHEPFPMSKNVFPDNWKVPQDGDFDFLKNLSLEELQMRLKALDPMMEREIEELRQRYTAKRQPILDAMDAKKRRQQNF
# [19] = target: T5, Serine/threonine-protein kinase 3 (Homo sapiens); conditions: at 1 µM
# [20] = target: Serine/threonine-protein kinase 26 (Homo sapiens) (UniProt Q9P289); conditions: at 0.1 µM
# Chain of Serine/threonine-protein kinase 26 (Homo sapiens) (Q9P289 2-416 limits assumed): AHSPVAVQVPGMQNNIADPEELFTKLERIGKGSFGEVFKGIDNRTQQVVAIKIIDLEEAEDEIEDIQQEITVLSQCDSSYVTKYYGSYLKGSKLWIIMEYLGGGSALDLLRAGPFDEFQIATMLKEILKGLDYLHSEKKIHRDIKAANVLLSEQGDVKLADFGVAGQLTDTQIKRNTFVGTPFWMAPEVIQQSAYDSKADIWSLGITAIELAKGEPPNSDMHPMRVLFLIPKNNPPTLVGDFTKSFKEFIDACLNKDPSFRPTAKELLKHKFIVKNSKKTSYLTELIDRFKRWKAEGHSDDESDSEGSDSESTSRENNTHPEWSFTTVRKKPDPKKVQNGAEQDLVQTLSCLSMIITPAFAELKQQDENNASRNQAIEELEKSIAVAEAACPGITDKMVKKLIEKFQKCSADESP
# Chain of Dual specificity mitogen-activated protein kinase kinase 1 (Homo sapiens) (Q02750 whole entry): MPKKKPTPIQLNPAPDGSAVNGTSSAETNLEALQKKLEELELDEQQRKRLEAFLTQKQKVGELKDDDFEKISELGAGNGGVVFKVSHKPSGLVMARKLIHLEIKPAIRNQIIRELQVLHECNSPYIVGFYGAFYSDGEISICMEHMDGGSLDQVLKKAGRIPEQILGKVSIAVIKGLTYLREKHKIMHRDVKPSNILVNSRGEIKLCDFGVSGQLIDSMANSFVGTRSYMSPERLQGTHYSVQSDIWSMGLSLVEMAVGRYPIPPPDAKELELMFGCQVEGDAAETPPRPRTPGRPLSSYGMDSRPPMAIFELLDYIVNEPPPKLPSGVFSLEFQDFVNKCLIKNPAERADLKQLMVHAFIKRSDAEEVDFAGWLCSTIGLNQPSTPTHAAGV
# Chain of Misshapen-like kinase 1 (Homo sapiens) (Q8N4C8 whole entry, looked up): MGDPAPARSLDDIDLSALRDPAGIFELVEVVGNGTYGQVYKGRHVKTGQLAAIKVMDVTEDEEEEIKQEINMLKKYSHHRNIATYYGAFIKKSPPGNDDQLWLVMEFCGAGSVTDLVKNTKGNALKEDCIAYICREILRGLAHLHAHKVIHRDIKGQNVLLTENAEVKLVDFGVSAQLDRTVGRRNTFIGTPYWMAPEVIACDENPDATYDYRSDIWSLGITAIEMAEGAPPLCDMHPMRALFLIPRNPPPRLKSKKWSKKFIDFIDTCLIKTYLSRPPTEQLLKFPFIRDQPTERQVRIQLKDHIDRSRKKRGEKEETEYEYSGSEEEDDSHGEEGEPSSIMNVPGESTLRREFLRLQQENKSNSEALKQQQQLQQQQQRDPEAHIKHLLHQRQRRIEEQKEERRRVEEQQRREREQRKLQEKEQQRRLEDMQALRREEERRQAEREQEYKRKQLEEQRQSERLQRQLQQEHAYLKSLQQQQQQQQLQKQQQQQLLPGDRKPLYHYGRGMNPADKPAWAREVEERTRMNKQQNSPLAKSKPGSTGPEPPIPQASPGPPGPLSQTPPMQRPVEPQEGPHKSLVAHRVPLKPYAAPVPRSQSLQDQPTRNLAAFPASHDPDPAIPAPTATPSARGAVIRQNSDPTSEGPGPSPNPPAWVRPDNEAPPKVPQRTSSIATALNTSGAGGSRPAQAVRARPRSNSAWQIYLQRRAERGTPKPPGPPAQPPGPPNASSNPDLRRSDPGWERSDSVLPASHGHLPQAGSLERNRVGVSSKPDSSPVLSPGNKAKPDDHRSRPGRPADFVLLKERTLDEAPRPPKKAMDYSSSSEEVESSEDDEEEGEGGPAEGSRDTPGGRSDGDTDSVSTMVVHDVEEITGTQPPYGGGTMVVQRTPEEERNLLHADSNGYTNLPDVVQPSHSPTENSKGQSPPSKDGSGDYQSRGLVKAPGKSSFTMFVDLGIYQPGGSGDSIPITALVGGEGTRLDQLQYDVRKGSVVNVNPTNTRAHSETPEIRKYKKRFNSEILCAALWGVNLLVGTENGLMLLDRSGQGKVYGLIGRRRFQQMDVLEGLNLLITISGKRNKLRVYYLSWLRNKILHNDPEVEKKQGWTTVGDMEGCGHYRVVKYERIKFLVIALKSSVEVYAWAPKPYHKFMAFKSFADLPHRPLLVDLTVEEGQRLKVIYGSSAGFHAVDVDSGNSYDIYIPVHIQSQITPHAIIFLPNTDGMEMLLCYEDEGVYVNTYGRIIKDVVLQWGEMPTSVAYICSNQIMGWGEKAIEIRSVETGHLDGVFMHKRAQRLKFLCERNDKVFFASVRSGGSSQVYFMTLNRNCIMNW
# Chain of Aurora kinase B (Homo sapiens) (Q96GD4 whole entry): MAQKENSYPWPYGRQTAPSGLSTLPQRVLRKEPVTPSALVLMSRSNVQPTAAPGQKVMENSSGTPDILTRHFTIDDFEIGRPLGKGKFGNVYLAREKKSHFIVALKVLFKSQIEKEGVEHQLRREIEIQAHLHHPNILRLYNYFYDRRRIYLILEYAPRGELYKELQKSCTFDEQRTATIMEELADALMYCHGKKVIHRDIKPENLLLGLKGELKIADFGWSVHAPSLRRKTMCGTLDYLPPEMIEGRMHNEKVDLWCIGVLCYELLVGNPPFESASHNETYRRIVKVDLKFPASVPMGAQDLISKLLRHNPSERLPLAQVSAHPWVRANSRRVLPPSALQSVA
# Chain of Mitogen-activated protein kinase kinase kinase kinase 4 (Homo sapiens) (O95819 2-1239 limits assumed): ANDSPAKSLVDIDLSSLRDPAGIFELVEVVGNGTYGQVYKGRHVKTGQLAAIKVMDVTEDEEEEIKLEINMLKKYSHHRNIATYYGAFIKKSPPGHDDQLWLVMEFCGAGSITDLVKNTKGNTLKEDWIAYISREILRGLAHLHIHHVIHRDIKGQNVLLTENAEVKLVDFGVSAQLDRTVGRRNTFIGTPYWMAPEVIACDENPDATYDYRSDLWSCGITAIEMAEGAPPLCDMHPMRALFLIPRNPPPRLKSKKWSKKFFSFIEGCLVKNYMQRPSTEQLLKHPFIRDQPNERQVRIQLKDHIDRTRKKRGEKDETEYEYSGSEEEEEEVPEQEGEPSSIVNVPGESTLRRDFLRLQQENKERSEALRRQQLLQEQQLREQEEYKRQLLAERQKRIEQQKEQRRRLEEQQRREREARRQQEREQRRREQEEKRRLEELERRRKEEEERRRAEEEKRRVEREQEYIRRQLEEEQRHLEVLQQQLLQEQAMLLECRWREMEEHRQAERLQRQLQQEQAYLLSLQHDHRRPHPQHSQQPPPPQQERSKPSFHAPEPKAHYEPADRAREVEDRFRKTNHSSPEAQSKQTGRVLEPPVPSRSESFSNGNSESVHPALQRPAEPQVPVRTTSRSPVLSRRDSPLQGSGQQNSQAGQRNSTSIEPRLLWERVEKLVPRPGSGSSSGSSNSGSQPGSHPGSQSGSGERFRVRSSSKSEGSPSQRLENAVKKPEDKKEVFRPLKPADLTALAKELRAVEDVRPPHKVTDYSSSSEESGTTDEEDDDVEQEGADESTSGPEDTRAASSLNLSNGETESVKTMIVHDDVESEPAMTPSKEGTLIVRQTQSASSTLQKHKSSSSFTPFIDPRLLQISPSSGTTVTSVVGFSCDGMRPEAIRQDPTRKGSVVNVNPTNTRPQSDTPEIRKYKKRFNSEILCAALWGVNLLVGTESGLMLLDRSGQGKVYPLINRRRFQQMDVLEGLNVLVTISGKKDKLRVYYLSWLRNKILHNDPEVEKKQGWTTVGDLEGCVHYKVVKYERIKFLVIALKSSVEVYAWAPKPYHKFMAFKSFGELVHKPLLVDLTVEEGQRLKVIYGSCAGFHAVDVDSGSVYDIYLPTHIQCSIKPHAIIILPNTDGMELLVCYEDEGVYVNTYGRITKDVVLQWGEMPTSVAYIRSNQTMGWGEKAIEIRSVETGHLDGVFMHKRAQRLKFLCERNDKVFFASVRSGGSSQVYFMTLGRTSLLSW
# Chain of Serine/threonine-protein kinase 10 (Homo sapiens) (O94804 whole entry, looked up): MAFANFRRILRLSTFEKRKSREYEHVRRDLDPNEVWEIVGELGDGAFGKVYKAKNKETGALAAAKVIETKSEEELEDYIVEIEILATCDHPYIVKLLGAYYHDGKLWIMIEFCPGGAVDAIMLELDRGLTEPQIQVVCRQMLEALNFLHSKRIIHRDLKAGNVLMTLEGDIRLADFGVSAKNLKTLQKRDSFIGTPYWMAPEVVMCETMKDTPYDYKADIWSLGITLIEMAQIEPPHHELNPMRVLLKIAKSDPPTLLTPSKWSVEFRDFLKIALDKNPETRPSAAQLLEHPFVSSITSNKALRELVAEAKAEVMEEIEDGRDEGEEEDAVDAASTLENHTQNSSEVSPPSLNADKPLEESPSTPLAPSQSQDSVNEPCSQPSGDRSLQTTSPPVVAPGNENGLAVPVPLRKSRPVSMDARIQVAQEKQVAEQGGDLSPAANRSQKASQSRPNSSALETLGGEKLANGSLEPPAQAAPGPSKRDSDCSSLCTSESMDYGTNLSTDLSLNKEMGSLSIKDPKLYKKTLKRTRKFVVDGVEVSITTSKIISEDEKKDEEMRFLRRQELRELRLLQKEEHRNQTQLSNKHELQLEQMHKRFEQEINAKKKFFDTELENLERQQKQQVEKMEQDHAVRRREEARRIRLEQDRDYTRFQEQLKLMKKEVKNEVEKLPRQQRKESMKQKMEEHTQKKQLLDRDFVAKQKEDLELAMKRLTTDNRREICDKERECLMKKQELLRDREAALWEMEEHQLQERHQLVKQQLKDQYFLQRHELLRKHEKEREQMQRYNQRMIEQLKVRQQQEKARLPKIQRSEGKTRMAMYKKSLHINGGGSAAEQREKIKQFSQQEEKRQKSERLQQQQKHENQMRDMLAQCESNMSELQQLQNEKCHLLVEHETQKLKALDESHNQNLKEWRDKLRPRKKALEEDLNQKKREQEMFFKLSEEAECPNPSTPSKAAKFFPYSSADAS
smiles,measurement,setting,value
Fc1ccc(Nc2nccc(-c3c(-c4ccc(C(F)(F)F)cc4)nn4ncccc34)n2)cc1F,inhibition,[1],14.1%
same,inhibition,[2],4.71%
same,inhibition,[3],4.62%
same,inhibition,[4],2.92%
same,inhibition,[5],12.9%
same,inhibition,[6],3.37%
same,inhibition,[7],0.68%
same,inhibition,[8],0.94%
same,inhibition,[9],1.77%
same,inhibition,[10],5.44%
same,inhibition,[11],2.77%
same,inhibition,[12],3.85%
same,inhibition,[13],3.88%
same,inhibition,[14],6.5%
same,inhibition,[15],4.38%
same,inhibition,[16],6.25%
same,inhibition,[17],7.23%
same,inhibition,[18],6.51%
same,inhibition,[19],5.09%
same,inhibition,[20],-0.69%
CN(C)CCNC(=O)Nc1ccc(N(C)c2ccnc(Nc3ccc(CS(C)(=O)=O)cc3)n2)cc1,inhibition,[1],79%
same,inhibition,[2],21.6%
same,inhibition,[3],69.1%
same,inhibition,[4],21.9%
same,inhibition,[5],94.5%
same,inhibition,[6],7.91%
same,inhibition,[7],36.7%
same,inhibition,[8],0.59%
same,inhibition,[9],2.02%
same,inhibition,[10],4.07%
same,inhibition,[11],14.6%
same,inhibition,[12],4.9%
same,inhibition,[13],4.12%
same,inhibition,[14],5.87%
same,inhibition,[15],10.1%
same,inhibition,[16],6.4%
same,inhibition,[17],11.4%
same,inhibition,[18],6.63%
same,inhibition,[19],6.98%
same,inhibition,[20],-0.89%
c1ccc(-c2n[nH]cc2-c2ccnc(-c3ccc(OCCn4ccnc4)cc3)c2)nc1,inhibition,[1],11.1%
same,inhibition,[2],1.69%
same,inhibition,[3],15.1%
same,inhibition,[4],1.04%
same,inhibition,[5],7.73%
same,inhibition,[6],2.54%
same,inhibition,[7],4.01%
same,inhibition,[8],3.67%
same,inhibition,[9],7.08%
same,inhibition,[10],42.6%
same,inhibition,[11],81.8%
same,inhibition,[12],5.95%
same,inhibition,[13],2.45%
same,inhibition,[14],31.9%
same,inhibition,[15],79%
same,inhibition,[16],-0.86%
same,inhibition,[17],6.24%
same,inhibition,[18],-0.71%
same,inhibition,[19],3.49%
same,inhibition,[20],-1.3%
CS(=O)(=O)Nc1ccc(-c2cc(-c3ccccc3)cc(C(N)=O)c2N)cc1,inhibition,[1],1.71%
same,inhibition,[2],1.93%
same,inhibition,[3],5.23%
same,inhibition,[4],0.13%
same,inhibition,[5],4.66%
same,inhibition,[6],2.01%
same,inhibition,[7],4.84%
same,inhibition,[8],-1.83%
same,inhibition,[9],1.34%
same,inhibition,[10],3.1%
same,inhibition,[11],16.6%
same,inhibition,[12],3.57%
same,inhibition,[13],2.74%
same,inhibition,[14],0.77%
same,inhibition,[15],10.4%
same,inhibition,[16],0.24%
same,inhibition,[17],0.83%
same,inhibition,[18],-1.12%
same,inhibition,[19],-0.76%
same,inhibition,[20],-1.2%
O=C(O[C@H]1CN[C@H](C#Cc2cc3ncnc(Nc4ccc5c(ccn5Cc5cc(F)ccc5F)c4)c3s2)C1)N1CCOCC1,inhibition,[1],9.24%
same,inhibition,[2],5.02%
same,inhibition,[3],8.88%
same,inhibition,[4],1.44%
same,inhibition,[5],9.49%
same,inhibition,[6],8.09%
same,inhibition,[7],7.76%
same,inhibition,[8],1.18%
same,inhibition,[9],2.82%
same,inhibition,[10],5.04%
same,inhibition,[11],5.63%
same,inhibition,[12],5.1%
same,inhibition,[13],5.26%
same,inhibition,[14],5.96%
same,inhibition,[15],5.37%
same,inhibition,[16],2.68%
same,inhibition,[17],4.43%
same,inhibition,[18],2.54%
same,inhibition,[19],1.92%
same,inhibition,[20],-1.74%
Nc1nccc(-c2c(-c3ccc(F)cc3)ncn2C2CCNCC2)n1,inhibition,[1],2.76% and 3.22%
same,inhibition,[2],-5.29% and 2.13%
same,inhibition,[3],-0.57% and 3.55%
same,inhibition,[4],-7.14% and -0.01%
same,inhibition,[5],-5.53% and -3.08%
same,inhibition,[6],-0.78% and 0.07%
same,inhibition,[7],4.14% and -0.32%
same,inhibition,[8],-0.37% and 2%
same,inhibition,[9],4.6% and 3.83%
same,inhibition,[10],-1.38% and 3.46%
same,inhibition,[11],11.7% and 20.6%
same,inhibition,[12],-1.59% and 0.76%
same,inhibition,[13],1.41% and 5.84%
same,inhibition,[14],-0.88% and 2.53%
same,inhibition,[15],6.74% and 17%
same,inhibition,[16],-3.42% and 0.28%
same,inhibition,[17],-0.43% and 1.1%
same,inhibition,[18],-3.39% and 1.21%
same,inhibition,[19],1.14% and 0.77%
same,inhibition,[20],0.83% and -0.54%
